Bioassay records deposited in PubChem by National Center for Advancing Translational Sciences (NCATS).
HT1080-NT tox = kills 2HG-producing HT-1080-NT fibrosarcoma cells; HT-1080-NT fibrosarcoma viability, CellTiter-Glo ATP luminescence, 48 h; Potency, µM (titrated, usually from 46.1 µM), for inactives: at the highest dose activity, negative = less viability, most hits filed as cytotoxic; 360,000 compounds, 1.6% hits; AID 686970;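 also: NT is the 2HG producing partner of a matched IDH1 knockdown line; potency is read from the fitted curve at half-maximal effect; 0% = DMSO-treated cells and -100% = media-only wells without cells; nearly all actives have a fitted effect of over 55% in size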
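Toxicity toward the 2HG-producing NT line was scored as %Activity, normalised to DMSO and no-cell wells, from CellTiter-Glo luminescence after 48 hours' treatment.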
IL1B secr inh = inhibitors of inflammasome signaling (IL-1 beta secretion) | THP-1 LPS/ATP IL-1B secretion, AlphaLISA, 16 h; stronger effect = lower value | activity change, % at 57.5 µM | 360,000 compounds, 4.7% hits | AID 743279; in the data active = activity change below about -50%; inconclusive = mostly about -30% to -49%
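Secreted IL-1B measured by AlphaLISA bead assay after 16 h compound exposure of THP-1 cells; compounds (final up to 57.5 uM) added 1 h before LPS (250 ng/mL) and ATP (1.25 mM) stimulation; lower signal means less secretion.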
TDP1 cell CPT = DT40-hTDP1 cell growth loss with CPT. chicken DT40 Tdp1-/-;hTDP1 cells + 20 nM CPT, ATP luminescence, 48 h. Potency, µM (titrated, usually from 46.2 µM), without a hit: top-dose activity change, negative = growth inhibition, actives largely listed as inhibitors. 420,000 compounds, 12% hits; also: potency is read from the fitted curve at half-maximal effect; nearly all actives have a fitted effect of over 55% in size
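Chicken DT40 Tdp1-/- cells stably complemented with human TDP1 were seeded at 400 cells/well in medium containing 20 nM camptothecin, exposed to pin-transferred compounds, and grown at 37 °C for at least 48 hr. Viability was read as ATP luminescence.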
DT40 TDP1 no CPT = qHTS for Inhibitors of human tyrosyl-DNA phosphodiesterase 1 (TDP1): qHTS in cells in absence of CPT | Potency, µM (series often up to 46.2 µM), without a hit: top-dose activity change, negative = growth inhibition, actives largely listed as inhibitors | 420,000 compounds, 15% hits | AID 686978, 2013 | DT40 Tdp1-/- hTDP1 cells, no CPT, ATP luminescence, 48 h; also: potency is read from the fitted curve at half-maximal effect; nearly all actives have a fitted effect of over 55% in size
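Cells were dispensed at 400 per well, compounds added by pin tool, plates incubated ≥48 hr at 37 °C, then CellTiter-Glo added for 30 min at room temperature before luminescence reading. Line: DT40 Tdp1-/- complemented with hTDP1; camptothecin omitted.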
ELG1 repair inh = inhibitors of ELG1-dependent DNA repair in HEK293T cells; HEK293T ELG1-luciferase reporter, luminescence, 16 h; DNA damage induced by 5-fluorouridine; Potency, µM (doses to about 46.1 µM), for the others: at the highest dose activity change, negative = inhibition, most hits filed as inhibitors; 330,000 compounds, 2.3% hits; AID 504467; also: potency is read from the fitted curve at half-maximal effect; nearly all actives have a fitted effect of over 55% in size
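Luminescence from the luciferase reporter, measured 30 min after ONE-Glo reagent at room temperature, was the read-out. Beforehand, 2,000 cells per well were exposed for 16 hr at 37 °C to 5-fluorouridine together with compound or vehicle.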
HT1080 IDH1KD tx = toxicity to HT-1080 IDH1 knockdown cells (counter line); HT-1080 IDH1 knockdown viability, ATP luminescence, 48 h; 360,000 compounds, 2% hits; Potency, µM (top dose mostly 46.1 µM), without a hit: top-dose activity, negative = toxicity, usual class: cytotoxic;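 also: potency is read from the fitted curve at half-maximal effect; 0% = DMSO wells and -100% = cell-free medium wells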
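Using the IDH1-knockdown HT-1080 line run in the same batch and compound series as the NT line, viability after 48 h at 37 °C was determined by CellTiter-Glo luminescence and expressed as % activity.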
The depositor's hits bear a star; ? = inconclusive; · = no result shown; [ ] = dose if it differs, or a comment. Shown are actives, neighbours in structure and some others; about 19% of the full set was active somewhere. Unless noted, calls follow the shape of the dose curve; as a rule, active = well fitted curve in the direction sought with a large enough effect; inconclusive = small, poorly fitted or top-dose-only effect, or another doubt; inactive = no such curve, though single readings can be large; an effect the other way counts as inactive or inconclusive. Unless noted, % is scaled to controls: 0 for no effect and ±100 for the full control effect.

SMILES	HT1080-NT tox	IL1B secr inh	TDP1 cell CPT	DT40 TDP1 no CPT	ELG1 repair inh	HT1080 IDH1KD tx
CSC1=NC=C(C#N)C2=NC(c3c(Cl)cccc3Cl)NN12 (configuration not stated)	?	-14.6	?	?	·	?
CC(C)Oc1ccc(/C(O)=C2/C(=O)C(=O)N(CCN(C)C)C2c2cccs2)cc1 (configuration not stated)	6.7%	-1.9	5.8%	3.6%	?	23.4%
CCN1CCCC(OC(=O)c2cc(-c3ccc(C)cc3)nc3ccccc23)C1 (configuration not stated)	-27.9%	-147.2*	?	16.4µM*	-5.3%	?
Cc1cccc(C)c1-n1nnnc1C(c1ccnc2ccccc12)N(C)Cc1ccccc1 (configuration not stated)	9.1%	24.3	?	16.4µM*	·	10.6%
CN(C)c1ccc(/C=C/CNC[C@H]2O[C@@H](n3ccc(N)nc3=O)[C@H](O)[C@@H]2O)cc1	1.9%	-11.5	9.0%	-14.2%	·	1.5%
Cc1ccccc1-c1cc(C(=O)NCc2cccs2)nn1CC1CC(c2cccc([N+](=O)[O-])c2)=NO1 (configuration not stated)	-0.7%	-20.8	?	16.4µM*	-8.1%	-8.9%
COc1ccc(Cn2ccc3nc(C)c(C(=O)N4CCN(c5cccc(OC)c5)CC4)cc3c2=O)cc1	·	·	14.6µM*	?	·	·
CCCCC(=O)Nc1c(C(=O)N2CCN(c3ccccc3)CC2)oc2ccccc12	·	·	14.6µM*	9.2µM*	·	·
O=C(N/N=C/c1ccc2c(c1)OCO2)c1ccc2ccccc2n1	-12.8%	0.0	-6.6%	-23.1%	?	?
O=C(N/N=C/c1cccc2nccnc12)c1ccccc1O	?	247.7	5.8µM*	3.26µM*	4.0%	-22.3%
O=C1C(Cl)=C(N2CCCCC2)C(=O)N1c1ccccc1Cl	1.8%	41.2	?	-23.8%	11.5%	8.2%
Fc1ccc(NC(=S)NCCc2ccc(Cl)cc2)cc1	-7.0%	0.0	?	23.1µM*	?	-3.4%
O=C(NCC1CCCO1)c1csc(Nc2cccc3ccccc23)n1 (configuration not stated)	?	-14.0	18.4µM*	14.6µM*	?	-6.4%
O=C(NNC(=O)c1cc(Cl)ccc1O)c1cccs1	-28.5%	29.0	?	18.4µM*	?	?
CCOC(=O)C1=C(CN2CCCCC2)NC(=O)NC1c1ccc(C)cc1 (configuration not stated)	·	·	-14.0%	-12.0%	·	·
CCOC(=O)N1CCN(S(=O)(=O)c2ccc(C)c(C(=O)NC3CCCCC3)c2)CC1	2.8%	16.1	-4.0%	-25.1%	-16.9%	1.1%
COc1ccc(CNC(=O)Cc2csc3nc(-c4ccc(F)cc4)cn23)cc1	·	·	20.6µM*	?	·	·
C[C@]12CCC3c4ccc(O)cc4CCC3C1CCC2OC(=O)CCC1CCCC1 (some centres not stated)	·	·	2.5%	1.7%	·	·
CC1=C(C(=O)Nc2ccccc2)C(c2cccs2)n2nnnc2N1 (configuration not stated)	2.8%	-5.0	2.8%	-13.9%	2.9%	4.6%
O=C(N/N=C/c1cccc(O)c1)c1ccc(COc2ccccc2Br)cc1	-13.9%	-68.0*	?	?	-15.1%	-21.0%
O=S(=O)(c1ccc(NC(=S)NCc2ccncc2)cc1)N1CCCCC1	?	-8.5	-14.6%	?	?	?
COc1ccc(NC(=O)c2cc(CN3C(=O)c4ccccc4C3=O)ccc2OC)cn1	?	-4.2	?	?	?	20.6µM*
CC(=O)N1c2ccc(S(=O)(=O)N3CCCC(C(=O)Nc4ccc(F)cc4)C3)cc2CC1C (configuration not stated)	-4.2%	-5.0	?	23.1µM*	?	-14.6%
Cc1cc2c(=O)n(C)c(SCC(=O)NCC3CCCO3)nc2s1 (configuration not stated)	1.7%	16.1	5.9%	-1.5%	·	1.5%
O=C(OCc1cc(=O)n2nc(C3CC3)sc2n1)c1ccc(NC(=O)c2ccccc2F)cc1	·	·	-16.2%	-16.1%	·	·
SMILES	HT1080-NT tox	IL1B secr inh	TDP1 cell CPT	DT40 TDP1 no CPT	ELG1 repair inh	HT1080 IDH1KD tx
CCCCNC(=O)CSc1nc2cc3c(cc2c(=O)n1CCCCCC(=O)NCCc1ccc(OC)c(OC)c1)OCO3	·	·	15.5%	1.3%	·	·
CN1CCC(OC(c2ccccc2)c2ccc(Cl)cc2)C1 (configuration not stated)	-29.6%	·	?	20.6µM*	·	-16.0%
CN(C(=O)CSc1nncn2c1cc1occc12)c1ccccc1	·	·	?	25.9µM*	·	·
CC(=O)N1CCc2cc(S(=O)(=O)N3CCc4ccccc4C3)ccc21	-23.5%	27.1	?	?	13.5%	-21.0%
Cc1cc(/C=C2\SC(=O)N(C)C2=O)c(C)n1-c1ccc(S(N)(=O)=O)cc1	2.7%	12.5	18.4µM*	9.2µM*	-10.3%	0.0%
COc1ccc(-c2nn(-c3ccc(C)c(Cl)c3)c3c2cnc2cc(OC)c(OC)cc23)cc1	·	·	3.8%	5.4%	·	·
CN1C(=O)COc2ccc(C(=O)c3oc4ccccc4c3-c3cnc4c(c3)COc3ccccc3-4)cc21	·	·	·	·	9.2µM*	·
Cc1cc2nc(C)n(CCCNC(=O)Nc3ccc(F)cc3)c2cc1C	-6.6%	?	?	23.1µM*	2.0%	-15.6%
CCN(CC)CCCNc1oc(-c2cccc(Cl)c2)nc1C#N	-1.6%[9.24 µM]	-8.6	?	23.1µM*	23.7%	?
CCC(=O)Oc1ccc(-c2nc3ccccc3c(=O)o2)cc1	·	·	-24.4%	-12.3%	·	·
Cc1ccc(NC(=O)CN2C(=O)c3ccccc3Sc3ncccc32)c(C)c1	·	·	23.1µM*	23.1µM*	·	·
CCOC(=O)c1cnc2c(C)cccc2c1NCCc1ccc(OC)c(OC)c1	-27.8%	-5.9	16.4µM*	23.1µM*	23.1µM*	?
O=C(c1cccc(S(=O)(=O)N2CCCc3ccccc32)c1)N1CCN(c2ccccc2)CC1	0.8%	?	?	20.6µM*	?	?
